Records with an inconclusive call do not appear. Calls of active or inactive are those of the source. Unless noted, calls follow the shape of the dose curve; as a rule, active = well fitted activation curve with a large enough effect; inconclusive = small, poorly fitted or top-dose-only effect; inactive = flat fitted curve, though single readings scatter.
Assay: qHTS Assay for Identification of Small Molecule Agonists for Hypoxia Response Element Signaling Pathway (AID 914; active = well fitted activation curve with a large enough effect in the signal ratio, with a control signal flat, not every such curve was filed as active; the % refers to the signal ratio)
Details: ME-180 HRE-bla reporter, beta-lactamase ratio, CoCl2, 17 h; active compounds read high
How it was run: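 ME-180 cells carrying an HRE-driven beta-lactamase reporter were treated with compounds in a titration series plus an EC50 level of CoCl2 for 17 h at 37 degrees Celsius; CCF4 readout as the 460nm/530nm ratio gave AC50 values.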
Also: % of control where 0% means no effect.

activation, inactive:
COC(=O)[C@H](Cc1ccccc1)NC(=O)[C@@H](C)CO 5.86%
C[C@H]1COC(=O)[C@H]2CCCN2C(=O)[C@@H](C)COC(=O)[C@H](Cc2ccccc2)NC1=O -0.107%
Cc1ccc(S(=O)(=O)N[C@H]2COC(=O)C/C=C\[C@@H](C)[C@H](NS(=O)(=O)c3ccc(C)cc3)COC(=O)[C@H](C)NC(=O)C/C=C\[C@H]2C)cc1 3.42%
C[C@@H]1/C=C\CC(=O)OC[C@H](C)C(=O)N[C@@H](C)C(=O)OC1 0.738%

Assay: Confirmation and Secondary Assay for Modulators of Hemoglobin Beta Chain Splicing at IVS2 705 locus (AID 930);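 also: HeLa cells stably expressing the EGFP-705 splicing reporter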
Details: HeLa EGFP-705 splicing reporter, GFP fluorescence, 48 h; series mostly up to 46.1 µM
How it was run: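 HeLa cells stably carrying EGFP interrupted by mutant beta-globin IVS2-705 intron (CMV-driven) were seeded at 500 cells/well, treated next day with compound for 2 days at 37C; corrected splicing restores EGFP, read as total peak GFP intensity per well.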

outcome, inactive:
C=C1c2c(Cl)ccc(O)c2C(O)=C2C(=O)[C@]3(O)C(O)=C(C(N)=O)C(=O)C(N(C)C)C3C(O)C12 (stereo partly specified)
CNC(C)C1CC[C@H](N)[C@@H](OC2C(N)C[C@H](N)[C@@H](OC3OC[C@](C)(O)C(NC)[C@H]3O)C2O)O1 (stereo partly specified)
Nc1ncn(C2OC(CO)C(O)C2O)c(=O)n1 (stereo unspecified)
CC(=O)OC1CCC2(C)C3=C(CCC2C1(C)C)[C@@]1(C)CCC(C(C)CCC=C(C)C)[C@@]1(C)CC3 (stereo partly specified)
CC1CC2C3CC(F)C4=CC(=O)C=C[C@@]4(C)[C@@]3(F)C(O)C[C@]2(C)[C@]1(O)C(=O)COC(=O)C(C)(C)C (stereo partly specified)
COc1cc2c(cc1OC)C1C(=O)c3c(cc4c(c3O)C=CC(C)(C)O4)OC1CO2 (stereo unspecified)
CC(=O)N1CCN(c2ccc(OCC3CO[C@@](Cn4ccnc4)(c4ccc(Cl)cc4Cl)O3)cc2)CC1 (stereo partly specified)
CN1C2CC(OC(=O)C(CO)c3ccccc3)C[C@@H]1[C@H]1OC21 (stereo partly specified)
CC(C)CC1C(=O)N2CCCC2C2(O)O[C@@](NC(=O)C3C=C4c5cccc6[nH]c(Br)c(c56)CC4N(C)C3)(C(C)C)C(=O)N12 (stereo partly specified)
COc1cc2c(cc1OC)C1C(=O)c3c(O)cc4c(c3OC1CO2)C=CC(C)(C)O4 (stereo unspecified)
CC1CC[C@@]2(C(=O)O)CC[C@]3(C)C(=CCC4[C@@]5(C)CCC(O)C(C)(C)C5CC[C@@]43C)C2C1C (stereo partly specified)
CC(=O)[C@]1(O)CCC2C3CC(C)C4=CC(=O)C=CC4(C)[C@@]3(F)C(O)C[C@]21C (stereo partly specified)
